Bioassay records from PubChem.
In the library only some 0.84% were active in any assay of this set; here they are far more common.
PPARg SRC-3 ag: PPARgamma agonists recruiting SRC-3 coactivator, primary screen, biochemical; AID 731, 2007; Peroxisome proliferator-activated receptor gamma (Homo sapiens), P37231; activation, % at 8 µM; biochemical PPARgamma/SRC-3 coactivator recruitment assay; actives 0.26% (n = 200,000); in the data active means activation above about 23%;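 further: 0% = DMSO and 100% = reference agonist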
Target sequence (P37231 whole entry, looked up): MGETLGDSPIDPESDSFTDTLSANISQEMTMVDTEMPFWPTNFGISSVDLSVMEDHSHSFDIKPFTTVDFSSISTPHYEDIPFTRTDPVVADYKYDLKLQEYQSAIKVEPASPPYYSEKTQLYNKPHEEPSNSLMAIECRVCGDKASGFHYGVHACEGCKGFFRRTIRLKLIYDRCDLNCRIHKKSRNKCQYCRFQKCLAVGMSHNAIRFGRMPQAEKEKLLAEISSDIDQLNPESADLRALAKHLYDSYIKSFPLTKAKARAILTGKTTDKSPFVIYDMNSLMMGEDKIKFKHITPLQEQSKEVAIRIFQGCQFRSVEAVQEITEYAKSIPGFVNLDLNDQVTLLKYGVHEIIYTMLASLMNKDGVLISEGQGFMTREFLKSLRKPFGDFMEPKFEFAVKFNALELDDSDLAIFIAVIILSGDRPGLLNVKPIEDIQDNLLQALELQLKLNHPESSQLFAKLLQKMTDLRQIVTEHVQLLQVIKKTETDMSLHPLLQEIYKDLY
PPARg SRC2 recr: agonists of PPARg-SRC-2 recruitment, primary screen, biochemical, HTS; Peroxisome proliferator-activated receptor gamma (Homo sapiens), P37231; actives 0.34% (n = 200,000); activation, % at 8 µM; AID 1032, 2008; PPARgamma LBD-SRC-2 recruitment;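 further: 0% = vehicle and 100% = reference agonist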
TR-FRET SRC-2 ct: TR-FRET signal artefacts, primary screen, artefact control for PPARgamma SRC-2 agonist project, biochemical; TR-FRET artefact counter-screen; hits give high values; TR-FRET ratio at 8 µM; actives 0.4% (n = 200,000); in the data active means TR-FRET ratio above about 2000
PPARg SRC1 recr: PPARgamma agonists recruiting SRC-1 coactivator, primary screen, biochemical; PPARgamma-SRC-1 coactivator recruitment biochemical assay; activation, % at 8 µM; actives 0.41% (n = 200,000); Peroxisome proliferator-activated receptor gamma (Homo sapiens), P37231; in the data active means activation above about 19%;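 further: 0% = DMSO and 100% = reference agonist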
SRC3 TRFRET art: TR-FRET detection interference compounds, artefact control for PPARgamma SRC-3 recruitment agonists, biochemical, TR-FRET ratio | TR-FRET artefact counter-screen, PPARgamma/SRC-3 format; hits give high values | actives 0.39% (n = 99,000) | TR-FRET ratio at 8 µM; in the data active means TR-FRET ratio above about 2000
SRC1 TRFRET art: TR-FRET detection interference compounds, primary screen, artefact control for PPARgamma SRC-1 recruitment agonists, biochemical, TR-FRET emission ratio; TR-FRET detection artefact counter-screen; hits give high values; TR-FRET ratio at 8 µM; actives 0.34% (n = 99,000); AID 1051, 2008; in the data active means TR-FRET ratio above about 2300
PPARg SRC2 conf: agonists of PPARgamma SRC-2 coactivator recruitment, confirmation, biochemical, HTS; shares compounds with PPARg SRC-3 ag; biochemical SRC-2 recruitment by PPARgamma; activation, % at 8 µM; actives 52% (n = 790); AID 1297, 2008;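 further: 0% = vehicle alone and 100% = reference agonist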
PPARg SRC1 conf: PPARgamma agonists recruiting SRC-1 coactivator, confirmation, biochemical; shares compounds with PPARg SRC-3 ag; PPARgamma–SRC-1 coactivator recruitment biochemical assay; activation, % at 8 µM; actives 43% (n = 790); AID 1300, 2008; in the data active means activation above about 20%;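 further: 0% = vehicle wells and 100% = reference agonist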
PPARg SRC3 ag: PPARgamma-driven SRC-3 coactivator recruitment agonists, confirmation, biochemical. activation, % at 8 µM. shares compounds with PPARg SRC-3 ag. biochemical PPARgamma-SRC-3 coactivator recruitment, agonist mode. actives 29% (n = 790); in the data active means activation above about 24%;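 further: 0% = vehicle wells and 100% = reference agonist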
An asterisk follows results filed as active; nt = no result shown. Unless noted, no stated cut-off is given here; in the data, active means activation above about 22%; inactive means the rest.

SMILES	PPARg SRC-3 ag	PPARg SRC2 recr	TR-FRET SRC-2 ct	PPARg SRC1 recr	SRC3 TRFRET art	SRC1 TRFRET art	PPARg SRC2 conf	PPARg SRC1 conf	PPARg SRC3 ag
Cc1ccccc1-c1n[nH]c(=S)o1	79.2*	67.5*	3075*	46.1*	nt	nt	49.9*	33.5*	35.6*
CN(CCc1cnn(C)c1)Cc1cn[nH]c1-c1ccc(-c2ccccc2)cc1	2.1	1.8	1780	1.3	1602	1885	nt	nt	nt
C=CCN(CC=C)C(=O)c1ccc(OC2CCN(Cc3ccccn3)CC2)cc1	-3.3	1.2	1635	-1.6	1588	1328	nt	nt	nt
CCN1CCCC1CNC(=O)CSc1cc(=O)n(C)c2cc(Cl)ccc12 (stereo not drawn)	57.2*	51.7*	2477*	50.5*	nt	nt	38.9*	27.8*	26.7*
FC(F)(F)c1cccc(-c2ccn3ncnc3n2)c1	-1.8	3.6	1645	4.4	1524	1832	nt	nt	nt
CCOC(=O)c1c(NC(=O)Cc2cccs2)sc(C(=O)NC2CCCCC2)c1C	4.2	3.2	1698	8.1	nt	nt	nt	nt	nt
CCOC(=O)c1cc(Br)c(=O)n2ccccc12	32.5*	39.0*	2044*	32.3*	nt	nt	17.0	15.7	11.8
COC(=O)c1c(Cl)c2n3ccccc3c(C)c(-c3ccccc3)c-2c1C(=O)OC	11.0	24.2*	2016*	18.2	2198*	2328*	0.7	3.4	2.5
CN(C)CCN1C(=O)C(O)=C(C(=O)c2cc3ccccc3o2)C1c1cccc(Br)c1 (stereo not drawn)	58.4*	44.8*	2387*	36.3*	nt	nt	38.1*	25.8*	26.3*
CCc1cc(=O)oc2cc(C)cc(O)c12	50.0*	41.6*	2296*	37.0*	nt	nt	40.2*	27.3*	27.2*
Cc1ccc(C2C(C(=O)c3ccco3)=C(O)C(=O)N2c2nnc(C)s2)cc1 (stereo not drawn)	33.7*	19.9	1957	24.1*	nt	nt	13.9	12.1	10.3
CCn1c(=O)cc(SCC(=O)Nc2ccc(C)cn2)c2ccccc21	25.0*	32.4*	2341*	37.8*	3211*	2927*	28.5*	17.3	19.3
COc1ccccc1-c1cc(N)n[nH]1	9.3	-7.6	1458	6.9	nt	nt	nt	nt	nt
COC(=O)c1c(C)[nH]c(C(=O)C(C)Sc2nnc(-c3cc(OC)c(OC)c(OC)c3)o2)c1C (stereo not drawn)	12.6	3.6	1724	27.0*	nt	nt	24.4*	25.4*	17.3
O=c1oc(-c2ccco2)nc2c1cnn2-c1ccccc1	3.1	14.3	1579	20.4*	nt	nt	6.9	15.6	22.9
CN(CCCNC(=O)CSc1cc(=O)n(C)c2ccc(Cl)cc12)Cc1ccccc1	46.4*	57.6*	2374*	50.6*	3068*	3259*	39.6*	24.2*	23.9
O=C1CCC(C(=O)OCc2ccccc2)N1 (stereo not drawn)	1.0	7.2	1545	0.8	nt	nt	nt	nt	nt
COc1ccc(-c2csc(N(Cc3ccccc3)C(=O)COc3ccc(Cl)cc3)n2)cc1	-0.8	2.2	1523	4.6	nt	nt	nt	nt	nt
CN(C)c1ccc(N/C=C/C(=O)C(C)(C)C)cc1	70.1*	80.6*	2723*	12.8	nt	nt	7.0	9.5	7.2
Cc1ccc(S(=O)(=O)Nc2cnn(-c3ccccc3)c(=O)c2Cl)cc1	27.5*	38.9*	2289*	34.5*	2439*	3010*	47.4*	35.1*	27.5*
O=C(O)c1cc(-c2ccc3c(c2)OCO3)nc2ccc(Br)cc12	22.6*	31.0*	2330*	32.9*	2538*	2873*	8.8	1.4	7.7
COc1cc(CNc2ccc(N3CCCC3)cc2)cc(Cl)c1OC	6.7	1.1	1390	-1.4	1865	1823	nt	nt	nt
O=C(CSc1ncnc2c1oc1ccccc12)c1cccs1	69.3*	30.2*	2091*	51.7*	nt	nt	38.1*	25.2*	22.7
Cc1cc2cc(CNC(=O)c3ccc(S(=O)(=O)N4CCOCC4)cc3)ccc2n1C	45.0*	8.3	2210*	30.9*	nt	nt	35.4*	29.1*	18.9
Cc1cc(C)cc(C(=O)NN2CCOCC2)c1	3.0	7.2	1604	-0.9	1693	1656	nt	nt	nt
SMILES	PPARg SRC-3 ag	PPARg SRC2 recr	TR-FRET SRC-2 ct	PPARg SRC1 recr	SRC3 TRFRET art	SRC1 TRFRET art	PPARg SRC2 conf	PPARg SRC1 conf	PPARg SRC3 ag
N#CC(c1nc2ccccc2nc1N1CCCC1)S(=O)(=O)c1ccccc1 (stereo not drawn)	-7.6	-6.3	1401	10.4	nt	nt	nt	nt	nt
COc1ccc(/C=C/C(=O)N2CCN(c3ccccn3)CC2)c2ccccc12	2.4	3.9	1478	-3.2	1572	1675	nt	nt	nt
Cc1cccc(Nc2nn3c(=O)c4ccccc4nc3s2)c1	37.1*	2.1	1736	31.3*	nt	nt	27.4*	16.6	14.8
CCOc1cccc2cc(C(=O)Nc3ccccc3-c3ccccc3)c(=O)oc12	0.6	-9.0	1460	-4.1	1345	1745	nt	nt	nt
CC(=O)CSc1nc(N)c(C#N)c(-c2cccs2)c1C#N	-3.6	-1.9	1500	1.0	nt	nt	nt	nt	nt
CCC(=O)Nc1ccc(Cl)c(NC(=O)C(C)C)c1	-1.8	-3.6	1473	-3.2	nt	nt	nt	nt	nt
COC(=O)Cc1c(C)c2c(O)cc(C)cc2oc1=O	35.3*	29.7*	2058*	20.0*	nt	nt	27.2*	20.6*	17.6
Cc1ccc2nc(N3CCN(S(=O)(=O)c4ccc(C)c(Cl)c4)CC3)c(C#N)cc2c1	29.0*	5.5	1637	21.7*	nt	nt	9.1	5.9	3.5
CCC1(C)Cc2ccccc2-c2nc(-c3ccccc3)oc(=O)c21 (stereo not drawn)	1.9	-5.5	1442	0.2	nt	nt	nt	nt	nt
O=C(Nn1c(O)c(C=C2N=c3ccccc3=N2)sc1=S)c1cccc(Cl)c1	27.4*	15.4	1764	15.0	nt	nt	23.0*	15.4	10.4
CCCCCc1cc(O)c2c(C)cc(=O)oc2c1	20.6	14.2	1926	18.9*	nt	nt	15.8	7.4	11.8
Cc1ccccc1C1C2=C(Nc3[nH]n(-c4ccccc4)c(=O)c31)c1ccccc1C2=O (stereo not drawn)	34.7*	5.3	1853	22.8*	1593	1991	23.4*	29.6*	35.5*
COc1ccccc1Nc1nc(C)cc(=O)[nH]1	6.2	-4.6	1643	6.8	nt	nt	nt	nt	nt
O=C(Cc1ccc(Cl)cc1)Nc1ccc2oc(-c3ccncc3)nc2c1	0.9	9.2	1678	5.8	nt	nt	nt	nt	nt
